# Phagocyt inh: inhibitors of macrophage phagocytosis; J774A.1 macrophage IgG-bead phagocytosis, imaging; inhibition, % at 5 µM; hit rate 0.07% among 110,000;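 active means inhibition above the mean of the plate negative controls plus 5 SD, cut at about 13% in these data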;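 further: phagocytic index as fraction of beads internalized from green versus red external bead signal; plate controls were DMSO negative control for no effect and cytochalasin-D positive control for full effect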
# MRP resist rev: compounds reversing MRP-mediated drug resistance | H69AR cells + 2 uM doxorubicin, CellTiter-Glo, 72 h | differential viability (reversal), % at 10 µM | hit rate 0.04% among 85,000;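 active means viability drop by adding the cancer drug above about 55%, with treated viability meeting a 40% cutoff, limit read from the data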;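 further: viability without doxorubicin minus viability with 2 µM doxorubicin for each compound; larger differential means the compound sensitizes cells more to doxorubicin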
# MRP1 act: MRP-1 activation; H69AR cells + doxorubicin, viability rescue, CellTiter-Glo; AID 799; hit rate 0.61% among 140,000; viability increase, % at 10 µM;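 active means viability gain under doxorubicin at or above a set limit, the compound median plus 3 SD, cut at about 4.7% in these data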;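 further: MRP-1 overexpressing cells given doxorubicin 25 µM after compound pretreatment; 18-22 h compound pretreatment then 72 h with doxorubicin before readout; 0% = doxorubicin-only wells and 100% = vehicle-treated cells without doxorubicin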
# Starred values were filed as active, the others as inactive; · = no result given; + = active, no number; [ ] = remark or other dose. Shown are actives, neighbours in structure and some others; about 0.72% of the full set was active somewhere.
SMILES,Phagocyt inh,MRP resist rev,MRP1 act
Brc1ccc2[nH]cc(/C=N/N3CCCCC3)c2c1,-4.5,·,0.0
O=C(COc1ccc(Cl)cc1)N1CCN(Cc2ccccc2)CC1,-0.5,5.8,6.5*
OC(Cn1c2ccccc2c2ccccc21)C[n+]1cccc2ccccc21 (stereo not given),·,·,-5.1
Cc1ccc(NC(=O)CN2C(=O)CN=C(c3ccccc3)c3cc(Cl)ccc32)cc1,0.1,2.0,0.4
O=c1[nH]c2ccccc2n1CCCN1CCC(n2c(=O)[nH]c3cc(Cl)ccc32)CC1,·,-4.2,-2.3
Nc1cc(Cl)c2nonc2c1[N+](=O)[O-],2.8,·,-6.2
COc1ccc(N2C(=O)CC(N3CCC(n4c(=O)[nH]c5ccccc54)CC3)C2=O)cc1 (stereo not given),-0.8,-10.1,5.5*
CN(C)c1ccc(NC(=O)CN2C(=O)CN=C(c3ccccc3)c3cc(Cl)ccc32)cc1,-0.4,3.2,6.8*
Cc1ccc(N2C(=O)NC(=O)/C(=C\c3ccsc3)C2=O)cc1C,-0.7,·,5.5*
CCN(CC)S(=O)(=O)c1ccc(NN=C(C#N)C#N)cc1,-2.8,·,5.6*
O=C(c1cccn2c(=O)c3ccc(Cl)cc3nc12)N1CCC2(CC1)OCCO2,-2.4,11.7,-3.2
S=C1NCCN1,·,6.2,-1.8
CCOP(=O)(Cc1cc(C#N)oc1C)OCC,-2.8,·,-1.8
Cc1nn(Cc2ccc(Cl)cc2Cl)c(Cl)c1C(=O)Nc1ccc(OC(F)F)cc1,-0.8,·,-3.6
CCc1cccc(C)c1NC(=S)N1CC2CC(C1)c1cccc(=O)n1C2 (stereo not given),·,·,0.1
Cc1ccn2nc(S(=O)(=O)Nc3c(F)cccc3F)nc2n1,-2.8,·,0.4
Cc1ccc(N2C(=O)NC(=O)/C(=C/c3cnc(-c4ccccc4)nc3)C2=O)cc1C,-4.3,·,-1.2
COc1ccccc1CN1CCN(C(=O)COc2ccccc2)CC1,0.8,9.2,-2.4
Cc1ccsc1-c1nc(CSCC(=O)N2CCC3(CC2)OCCO3)c(C)o1,-1.6,11.5,-2.1
CCN1/C(=C\C=C\C2=[N+](CC)c3ccccc3C2(C)C)C(C)(C)c2ccccc21,+[artifact],-0.1,-5.3
O=C(c1cccn2c(=O)c3cc(Br)ccc3nc12)N1CCC2(CC1)OCCO2,0.0,6.1,4.8*
